Measured values reported in PubChem BioAssay (NCI).
The panel holds about 83,000 compounds, 20% with a hit somewhere; the sample as a whole holds those more often.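 Cells were grown in 96-well plates and exposed to the test compound at a single concentration for 48 hours; results are reported as percent growth, with values below 10 considered active.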 Values without a mark were called inactive. Activity calls are given as the source filed them.

tested on: HL-60(TB) leukemia; test: NCI-60 one-dose screen, 48 h (100 = growth as untreated, 0 = no growth, -100 = all killed); details: 10 µM unless noted

Compound | growth
O=C1[C@@H]2Cc3c([nH]c4ccccc34)[C@H](c3c(Cl)cccc3Cl)N2C(=O)CN1C1CCN(Cc2c(F)cccc2F)CC1 | 109%
CCOC(=O)c1cccc(NC2=C(Cl)C(=O)C(C)=C(C)C2=O)c1 | 31.2%
Cc1cn(-c2cc(NC(=O)c3cncc(C#Cc4cnc5ccc(O[C@@H]6CCOC6)nn45)c3)cc(C(F)(F)F)c2)cn1 | -32.6% (active)
NC(=O)c1c(NC(=O)c2ccc(C(F)(F)F)cc2)sc2c1CCC(=O)C2 | 6.39% (active)
NC(N)=Nc1ccc(Oc2cccc(Nc3ccc(Cl)cc3)c2)cn1 | -69.4% (active)
COc1cc2nc(Cl)nc(Nc3cccc(C4=Nc5c(N)nc(N)nc5NC(c5ccc6c(c5)OCO6)C4)c3)c2cc1OC (configuration not stated) | 68.4%
CCCCCCCCNC(=O)c1ccc(Cn2c(CCCC)nc3c(N)nc4ccccc4c32)cc1 | -57.6% (active)
CC(=O)Oc1ccc(CCN2C(=O)CSC2=S)cc1 | 57%
C=C(C)[C@@H]1CC[C@]2(C(=O)NCCCCCN(CCC#N)CCC#N)CC[C@]3(C)[C@H](CC[C@@H]4[C@@]5(C)CCC(=O)C(C)(C)[C@@H]5CC[C@]43C)[C@@H]12 | 127%
COc1cc(CNC(=O)Cc2ccccc2[N+](=O)[O-])ccc1OCC(=O)NO | 118%
CC1=C(C)C(=O)C(Nc2ccc(C)cc2)=C(Br)C1=O | 68.6%
CCNC(=O)N1CCc2cc(OC)c(OCCc3ccc(OC)cc3)cc2C1c1ccc(Cl)cc1C (configuration not stated) | 12.2%
